Experimental data taken from PubChem BioAssay (NCI).
Where “and” joins values, the source holds several entries; their conditions need not be identical. Identical values can stand only once. Compounds without any hit were thinned out: in the full panel of roughly 79,000, 15% have a hit. Values without a mark were called inactive. Calls of active or inactive are those of the source. Rule as the data show it: active = growth inhibition above about 70%; inactive = the rest.

Key:
[1] = NCI Yeast Anticancer Drug Screen. Data for the rad52 strain (AID 147);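 also: 0% = growth of vehicle-treated control cultures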; conditions: S. cerevisiae rad52 mutant growth inhibition, hits give high values
In short: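 Vehicle-treated cultures served as the reference for growth inhibition of compound-exposed yeast bearing a DNA repair mutation.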

[2] = NCI Yeast Anticancer Drug Screen. Data for the rad50EPP+ strain (AID 151);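 also: 0% = growth of vehicle-treated control cultures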; conditions: S. cerevisiae rad50 mutant strain, hits give high values
In short: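 In this screen, rad50EPP+ yeast were exposed to compounds. Growth inhibition was scored against vehicle-treated controls.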

[3] = NCI Yeast Anticancer Drug Screen. Data for the mgt1 strain (AID 153); conditions: S. cerevisiae mgt1 mutant growth inhibition, hits give high values
In short: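 mgt1 strain exposed; growth vs vehicle control recorded as inhibition.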

[4] = NCI Yeast Anticancer Drug Screen. Data for the rad50 strain (AID 155);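 also: 0% = growth of vehicle-only cultures of the same strain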; conditions: S. cerevisiae rad50 strain growth inhibition, hits give high values
In short: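 Genetically altered yeast (DNA repair pathway); compound treatment; growth inhibition vs vehicle ctrl.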

[5] = NCI Yeast Anticancer Drug Screen. Data for the mec2-1 strain (AID 157); conditions: S. cerevisiae mec2-1 strain, hits give high values
In short: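 Vehicle-treated cultures served as reference for growth inhibition of compound-exposed mec2-1 yeast.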

[6] = NCI Yeast Anticancer Drug Screen. Data for the rad14 strain (AID 159);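 also: 0% = growth of vehicle-treated control cultures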; conditions: S. cerevisiae rad14 strain growth inhibition, hits give high values
In short: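 Test compounds were applied to a repair-deficient yeast strain. Its growth was then compared with that of cultures given vehicle alone, and inhibition was expressed relative to those controls.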

[7] = NCI Yeast Anticancer Drug Screen. Data for the sgs1 mgt1 strain (AID 161);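 also: 0% = growth of cultures given vehicle only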; conditions: S. cerevisiae sgs1 mgt1 strain, hits give high values
In short: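 Read-out: growth inhibition vs vehicle controls. Cells: mutant yeast strain deficient in DNA damage repair.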

[8] = NCI Yeast Anticancer Drug Screen. Data for the CLN2oe strain (AID 163);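 also: 0% = growth of vehicle-only control cultures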; conditions: S. cerevisiae CLN2oe strain, hits give high values
In short: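 Inhibition relative to vehicle-treated yeast is reported. Cells: strain with genetic alteration in cell-cycle control, grown with compound.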

[9] = NCI Yeast Anticancer Drug Screen. Data for the cln2 rad14 strain (AID 165);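 also: 0% = growth equal to vehicle treated cultures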; conditions: S. cerevisiae cln2 rad14 strain, hits give high values
In short: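 Each compound was tested on cln2 rad14 yeast. Inhibition of growth was calculated against vehicle-exposed controls.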

[10] = NCI Yeast Anticancer Drug Screen. Data for the bub3 strain (AID 167); conditions: S. cerevisiae bub3 mutant strain, hits give high values
In short: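 Yeast carrying a defined mutation is treated with each compound, and growth is compared with that of vehicle-exposed cells to give inhibition.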

[11] = NCI Yeast Anticancer Drug Screen. Data for the wt2 strain (AID 169);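 also: 0% = growth of vehicle-treated yeast cultures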; conditions: S. cerevisiae wt2 strain growth inhibition, hits give high values
In short: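 Inhibition of yeast growth was determined after compound treatment, normalised to controls receiving only vehicle.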

[12] = NCI Yeast Anticancer Drug Screen. Data for the sgs1 strain (AID 173);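 also: 0% = growth of vehicle-only control cultures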; conditions: S. cerevisiae sgs1 mutant, hits give high values
In short: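 Screen format: yeast with repair or checkpoint alterations, compound exposure, growth read relative to vehicle.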

[13] = NCI Yeast Anticancer Drug Screen. Data for the mlh1 rad18 strain (AID 175); conditions: S. cerevisiae mlh1 rad18 strain growth inhibition, hits give high values
In short: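 Vehicle-treated cultures served as the reference for growth inhibition in a yeast strain carrying DNA damage repair alterations exposed to each compound.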

[14] = NCI Yeast Anticancer Drug Screen. Data for the rad18 strain (AID 177); conditions: S. cerevisiae rad18 mutant growth inhibition, hits give high values
In short: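 Test articles were incubated with altered yeast defective in DNA damage repair. Results are given as inhibition of growth versus vehicle.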

[15] = NCI Yeast Anticancer Drug Screen. Data for the mlh1 strain (AID 171);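 also: 0% = growth of vehicle-treated control cultures of the same strain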; conditions: S. cerevisiae mlh1 strain growth inhibition, hits give high values
In short: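 Vehicle-normalised growth inhibition of a repair- or checkpoint-altered yeast strain following compound treatment.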

[16] = at 5.0 µM (retest, dose inferred, filed as 0.5)
[17] = at 50.0 µM (retest, dose inferred, filed as 5.0)

Compound `CC1(Cl)CC(C)(/C=C/Cl)C(Cl)CC1Cl` (stereo unspecified) has a growth inhibition ([1]; at 1.2 µM) of 6%, a growth inhibition ([1]; at 3.7 µM) of 8% and a growth inhibition ([1]; at 11.0 µM) of 13%. For the same compound, the growth inhibition ([1]; at 33.0 µM) was 22%, the growth inhibition ([1]; at 100.0 µM) was 43% and the growth inhibition ([2]; at 1.2 µM) was 2%. The growth inhibition ([2]; at 3.7 µM) was 0%, the growth inhibition ([2]; at 11.0 µM) was 6% and the growth inhibition ([2]; at 33.0 µM) was 15%. The growth inhibition ([2]; at 100.0 µM) was 24%, the growth inhibition ([3]; at 1.2 µM) was 2% and the growth inhibition ([3]; at 3.7 µM) was 1%. For the same compound, the growth inhibition ([3]; at 11.0 µM) was 3%, the growth inhibition ([3]; at 33.0 µM) was 5% and the growth inhibition ([3]; at 100.0 µM) was 43%. It also gave a growth inhibition ([4]; at 1.2 µM) of -1%, a growth inhibition ([4]; at 3.7 µM) of -8% and a growth inhibition [4, 16] of 12%. It also gave a growth inhibition ([4]; at 11.0 µM) of -3%, a growth inhibition ([4]; at 33.0 µM) of 28% and a growth inhibition [4, 17] of -8%. The growth inhibition ([4]; at 50.0 µM) was 58.6%, the growth inhibition ([4]; at 100.0 µM) was 48% and the growth inhibition ([5]; at 1.2 µM) was 5%. For the same compound, the growth inhibition ([5]; at 3.7 µM) was 3%, the growth inhibition [5, 16] was 9% and the growth inhibition ([5]; at 11.0 µM) was 6%. The growth inhibition ([5]; at 33.0 µM) was 20%, the growth inhibition [5, 17] was 7% and the growth inhibition ([5]; at 50.0 µM) was 19.1%. The growth inhibition ([5]; at 100.0 µM) was 46%, the growth inhibition ([6]; at 1.2 µM) was 4% and the growth inhibition ([6]; at 3.7 µM) was 1%. The growth inhibition ([6]; at 11.0 µM) was 5%, the growth inhibition ([6]; at 33.0 µM) was 16% and the growth inhibition ([6]; at 100.0 µM) was 48%. The growth inhibition [7, 16] was 1%, the growth inhibition [7, 17] was -17% and the growth inhibition ([7]; at 50.0 µM) was 51%. The growth inhibition ([8]; at 1.2 µM) was 3%, the growth inhibition ([8]; at 3.7 µM) was 5% and the growth inhibition ([8]; at 11.0 µM) was 8%. It also gave a growth inhibition ([8]; at 33.0 µM) of 23%, a growth inhibition ([8]; at 100.0 µM) of 49% and a growth inhibition [9, 16] of 40%. For the same compound, the growth inhibition [9, 17] was -20%, the growth inhibition ([9]; at 50.0 µM) was 45% and the growth inhibition ([10]; at 1.2 µM) was 2%. The growth inhibition ([10]; at 3.7 µM) was 0%, the growth inhibition [10, 16] was -3% and the growth inhibition ([10]; at 11.0 µM) was 2%. It also gave a growth inhibition ([10]; at 33.0 µM) of 12%, a growth inhibition [10, 17] of -8% and a growth inhibition ([10]; at 50.0 µM) of 15.4%. It also gave a growth inhibition ([10]; at 100.0 µM) of 31%, a growth inhibition ([11]; at 1.2 µM) of 0% and a growth inhibition ([11]; at 3.7 µM) of 1%. It also gave a growth inhibition ([11]; at 11.0 µM) of 3%, a growth inhibition ([11]; at 33.0 µM) of 16% and a growth inhibition ([11]; at 100.0 µM) of 50%. For the same compound, the growth inhibition ([12]; at 1.2 µM) was 4%, the growth inhibition ([12]; at 3.7 µM) was 2% and the growth inhibition ([12]; at 11.0 µM) was 2%. It also gave a growth inhibition ([12]; at 33.0 µM) of 28%, a growth inhibition ([12]; at 100.0 µM) of 64% and a growth inhibition [13, 16] of 8%. For the same compound, the growth inhibition [13, 17] was -23%, the growth inhibition ([13]; at 50.0 µM) was 79.4% (active) and the growth inhibition ([14]; at 1.2 µM) was 5%. For the same compound, the growth inhibition ([14]; at 3.7 µM) was 5%, the growth inhibition ([14]; at 11.0 µM) was 12% and the growth inhibition ([14]; at 33.0 µM) was 30%. It also gave a growth inhibition ([14]; at 100.0 µM) of 48%.

For `O=S(=O)(O)/C(=C\c1ccccc1)c1ccccc1` (tested in a mixture with another compound), the growth inhibition ([1]; at 1.2 µM) was -3%, the growth inhibition ([1]; at 3.7 µM) was -2% and the growth inhibition ([1]; at 11.0 µM) was -6%. The growth inhibition ([1]; at 33.0 µM) was -5%, the growth inhibition ([1]; at 100.0 µM) was -8% and the growth inhibition ([2]; at 1.2 µM) was -3%. The growth inhibition ([2]; at 3.7 µM) was -2%, the growth inhibition ([2]; at 11.0 µM) was -3% and the growth inhibition ([2]; at 33.0 µM) was -3%. It also gave a growth inhibition ([2]; at 100.0 µM) of 3%, a growth inhibition ([3]; at 1.2 µM) of 0% and a growth inhibition ([3]; at 3.7 µM) of -1%. It also gave a growth inhibition ([3]; at 11.0 µM) of -1%, a growth inhibition ([3]; at 33.0 µM) of -2% and a growth inhibition ([3]; at 100.0 µM) of -2%. It also gave a growth inhibition ([4]; at 1.2 µM) of 0%, a growth inhibition ([4]; at 3.7 µM) of -5% and a growth inhibition [4, 16] of 15%. The growth inhibition ([4]; at 11.0 µM) was 1%, the growth inhibition ([4]; at 33.0 µM) was -5% and the growth inhibition [4, 17] was 15%. The growth inhibition ([4]; at 50.0 µM) was -10.3% and -8% and 14.8%, the growth inhibition ([4]; at 100.0 µM) was -4% and the growth inhibition ([5]; at 1.2 µM) was -3%. It also gave a growth inhibition ([5]; at 3.7 µM) of -2%, a growth inhibition [5, 16] of 24% and a growth inhibition ([5]; at 11.0 µM) of -3%. The growth inhibition ([5]; at 33.0 µM) was -2%, the growth inhibition [5, 17] was 24% and the growth inhibition ([5]; at 50.0 µM) was 2.1% and -4.7% and -21.4%. It also gave a growth inhibition ([5]; at 100.0 µM) of 10%, a growth inhibition ([6]; at 1.2 µM) of 0% and a growth inhibition ([6]; at 3.7 µM) of 0%. It also gave a growth inhibition ([6]; at 11.0 µM) of 2%, a growth inhibition ([6]; at 33.0 µM) of -7% and a growth inhibition ([6]; at 100.0 µM) of 3%. For the same compound, the growth inhibition [7, 16] was 12%, the growth inhibition [7, 17] was 3% and the growth inhibition ([7]; at 50.0 µM) was -28.2% and -11.8% and -14.2%. The growth inhibition ([8]; at 1.2 µM) was -3%, the growth inhibition ([8]; at 3.7 µM) was -1% and the growth inhibition ([8]; at 11.0 µM) was -5%. For the same compound, the growth inhibition ([8]; at 33.0 µM) was -7%, the growth inhibition ([8]; at 100.0 µM) was 2% and the growth inhibition [9, 16] was 55%. For the same compound, the growth inhibition [9, 17] was 23%, the growth inhibition ([9]; at 50.0 µM) was 28.4% and 15.9% and 9.35% and the growth inhibition ([10]; at 1.2 µM) was -11%. For the same compound, the growth inhibition ([10]; at 3.7 µM) was -6%, the growth inhibition [10, 16] was 97% (active) and the growth inhibition ([10]; at 11.0 µM) was -30%. For the same compound, the growth inhibition ([10]; at 33.0 µM) was 19%, the growth inhibition [10, 17] was 95% (active) and the growth inhibition ([10]; at 50.0 µM) was -19.1% and -0.25% and 3.5%. The growth inhibition ([10]; at 100.0 µM) was 1%, the growth inhibition ([11]; at 1.2 µM) was -2% and the growth inhibition ([11]; at 3.7 µM) was 0%. For the same compound, the growth inhibition ([11]; at 11.0 µM) was -4%, the growth inhibition ([11]; at 33.0 µM) was -2% and the growth inhibition ([11]; at 100.0 µM) was -2%. For the same compound, the growth inhibition ([15]; at 1.2 µM) was 0%, the growth inhibition ([15]; at 3.7 µM) was 2% and the growth inhibition ([15]; at 11.0 µM) was 1%. For the same compound, the growth inhibition ([15]; at 33.0 µM) was -22%, the growth inhibition ([15]; at 100.0 µM) was 10% and the growth inhibition ([12]; at 1.2 µM) was 0%. It also gave a growth inhibition ([12]; at 3.7 µM) of -1%, a growth inhibition ([12]; at 11.0 µM) of -2% and a growth inhibition ([12]; at 33.0 µM) of -5%. It also gave a growth inhibition ([12]; at 100.0 µM) of -4%, a growth inhibition [13, 16] of 39% and a growth inhibition [13, 17] of 4%. The growth inhibition ([13]; at 50.0 µM) was 8.8% and -6.15% and -15.1%, the growth inhibition ([14]; at 1.2 µM) was -2% and the growth inhibition ([14]; at 3.7 µM) was 2%. It also gave a growth inhibition ([14]; at 11.0 µM) of 5%, a growth inhibition ([14]; at 33.0 µM) of -5% and a growth inhibition ([14]; at 100.0 µM) of -11%.
